The values that follow come from PubChem BioAssay (EPA / NIEHS).

Records with an inconclusive call do not appear. Active and inactive are the calls of the source. How the source made its calls, unless noted: active means hit-call score of the fitted dose curve at least 0.9, where 1 is the maximum; inconclusive means response in the unintended direction; inactive means score below 0.9.

A word on the AC50: it is the concentration giving half of the maximal activity seen.

Assay [1] in a line: Tanguay_ZF_120hpf_OTIC_legacy: (Legacy) Oregon State University Tanguay Lab 120 Hour Post-fertilization zebrafish Assay for Otic Vesicle Malformation (AID 2283639). In outline: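 Binary scoring of otic vesicle defects at 120 hpf in zebrafish (Tropical 5D) held under static exposure at 28C, sealed and shaded, with final DMSO 0.64%. Embryos dying by 24 or 120 hpf excluded; fitted positively against DMSO.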

Assay [2] in a line: Tanguay_ZF_120hpf_PE_legacy: (Legacy) Oregon State University Tanguay Lab 120 Hour Post-fertilization zebrafish Assay for Pericardial Edema (AID 2283640).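 On AC50: potency for increased incidence of pericardial edema versus DMSO baseline.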 An outline of the steps:
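Embryos from wild-type 5D adults were staged, then dosed in 0.64% DMSO. They were kept sealed in the dark at 28C until 120 hpf. Pericardial edema was then recorded as present or absent.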

Assay [3] can be described thus: Tanguay_ZF_120hpf_BRAI_legacy: (Legacy) Oregon State University Tanguay Lab 120 Hour Post-fertilization zebrafish Assay for Brain Malformation (AID 2283641). An outline of the steps: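 Wild-type 5D larvae, static waterborne exposure to 120 hpf, 28C, 0.64% v/v DMSO. Brightfield scoring of brain defects, binary; dead embryos excluded. Positive ctrl 5uM trimethyltin chloride.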

A short description of assay [4]: Tanguay_ZF_120hpf_SOMI_legacy: (Legacy) Oregon State University Tanguay Lab 120 Hour Post-fertilization zebrafish Assay for Somite Malformation (AID 2283647). An outline of the steps:
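Read-out: presence or absence of somite malformation in 120 hpf larvae, gain-of-signal relative to DMSO baseline. Embryos lacked chorion (pronase, 4 hpf) and were exposed statically from 6 hpf at 28C; dead larvae not scored.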

A short description of assay [5]: Tanguay_ZF_120hpf_PFIN_legacy: (Legacy) Oregon State University Tanguay Lab 120 Hour Post-fertilization zebrafish Assay for Pectoral Fin Malformation (AID 2283648).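 Further: each larva judged yes or no for fin defect by brightfield with dead larvae skipped.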 An outline of the steps: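 Binary pectoral fin malformation call at 120 hpf by brightfield microscopy; 5D wild-type zebrafish, chorion removed at 4 hpf, one embryo per well from 6 hpf, static exposure at 28C; DMSO (0.64% final) as baseline.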

Assay [6] is described as follows: Tanguay_ZF_120hpf_PIG_legacy: (Legacy) Oregon State University Tanguay Lab 120 Hour Post-fertilization zebrafish Assay for Pigmentation Malformation (AID 2283650).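 Further: dechorionated Tropical 5D zebrafish embryos exposed singly from 6 to 120 hpf.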 An outline of the steps:
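Brightfield scoring of pigmentation malformation at 120 hpf, recorded as binary present/absent per larva. Exposure: dechorionated 5D wild-type embryos, one per well, static from 6 hpf at 28C, final DMSO 0.64% (vol/vol). Dead embryos not scored.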

Assay [7] can be described thus: Tanguay_ZF_120hpf_CIRC_legacy: (Legacy) Oregon State University Tanguay Lab 120 Hour Post-fertilization zebrafish Assay for Circulatory Malformation (AID 2283651). An outline of the steps:
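Binary circulatory malformation call at 120 hpf by brightfield imaging of zebrafish larvae; chorion removed at 4 hpf, static exposure from 6 hpf in sealed dark plates at 28C, final DMSO 0.64%; non-mortality endpoints skipped if embryo died.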

Assay [8] is described as follows: Tanguay_ZF_120hpf_CFIN_legacy: (Legacy) Oregon State University Tanguay Lab 120 Hour Post-fertilization zebrafish Assay for Caudal Fin Malformation (AID 2283649). In outline: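 Binary presence or absence of caudal fin malformation at 120 hpf, read by brightfield microscopy, with DMSO as baseline. Larvae came from 5D wild-type embryos exposed statically from 6 hpf at 28C after pronase dechorionation.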

Read-out in assay [9]: solute carrier (SLC22A6), SLC22A6 (gene 9356)
Description: LTEA_HepaRG_SLC22A6: Life Technologies and Expression Analysis (LTEA) Assay for solute carrier (SLC22A6) using HepaRG (AID 2283653; active means hit-call score of the fitted dose curve at least 0.9, where 1 is the maximum; inactive means score below 0.9). Particulars: mRNA level, 48 h; actives raise or lower the signal. On the procedure: (§1) LTEA_HepaRG is a cell based, multiplexed-readout assay that uses HepaRG, a human liver cell line, with measurements taken at 48 hours after chemical dosing on a 96-well plate.LTEA_HepaRG_SLC22A6 is one of 102 assay component(s) measured in the LTEA HepaRG cell culture assay. It is a marker of NR mediated transport.Data from the assay component LTEA_HepaRG_SLC22A6 was analyzed into 1 endpoint. This assay endpoint, LTEA_HepaRG_SLC22A6, was analyzed with bidirectional fitting relative to DMSO as the negative control and baseline of activity. Using a type of inducible reporter, measures of mRNA induction for gain or loss-of-signal activity can be used to understand regulation of transcription factor activity. To generalize the intended target to other relatable targets, this assay endpoint is annotated to the transporter intended target family, where the subfamily is organic anion transporter.
(§2) A total of 1060 chemcials from the ToxCast library were tested in eight-point concentration-response experiments. Cell culture and cytotoxicity assays were conducted at Thermo Fisher Scientific's Custom Services facility (Madison, WI). A single lot of human HepaRG cells (Thermo Fisher Scientific, Frederick, MD) was used for the cell culture experiments. 96-well format collagen type I coated plates of human HepaRG cells were prepared using established methods. Briefly, cryopreserved HepaRG cells were thawed, plated at a density of approximately 100,000 cells/well in HepaRG Thaw, Plate, and General Purpose media (HPRG770, Thermo Fisher Scientific), and incubated for 48 hours. 0.5% DMSO was selected as vehicle control to balance the requisite need of DMSO in HepaRG cultures to maintain differentiation (for example, baseline metabolism, proportions of hepatocytes vs. cholangiocytes), while enabling further hepatic receptor pathway activation (for example, PXR and CAR) in response to chemical exposure. 48 hours after plating, the culture medium was replaced with HepaRG Serum-Free Incudtion Media. Cells were exposed to each test chemical in duplicate and maintained in CO2 incubators for another 48 hours. Chemical plates were thawed to room temperature and 200x concentrations of treatment groups were prepared. 8-point conentration-reponse curves were made with the highest exposure at 100 uM, followed by half-log dilutions, all in 0.5% DMSO. Each test plate contained variouse controls, induction positive controls (1mM phenobarbital), cytotoxicity positive controls ([…] aflatoxin B1), vehicle controls (0.5% DMSO), and total lysis controls (0.5% DMSO). Cell morphology images were taken using an Essen IncuCyte FLR automated microscope, with six 96-well plates imaged in about 24 minutes. Images were captured and exported and JPEG files. Spent culture media was transfered to black-well plates for the LDH assay, and remaining media was sorted at -80 C for later use. Cells were treated with RLT buffer and frozen until shipped for gene expression analysis. Total RNA was isolated from the cell suspension in 75 uL of Buffer RLT (Qiagen, Germantown, MD 20874) by Quintiles/Expression Analysis (Durham, NC) using a custom isolation procedure. Total RNA from each plate well was transferred to a preamplification plate. Fluidigm's 96.96 Dynamic ArrayTM (Fluidigm, Amsterdam, the Netherlands) technology was used for gene expression analyses by quantitative reverse transcription polymerase chain reaction (qRT-PCR, performed by Quintiles/Expression Analysis, Durham, NC)89. Standard TaqManTM Assays (Applied Biosystems/ThermoFisher Scientific, Foster City, CA) were used to assess the expression of 93 genes selected based on their selectivity and sensitivity to important hepatic receptors known to be modulated by environmental chemicals; importance in human hepatocyte functionality; and hepatotoxicity. […]

Read-out in assay [10]: kallikrein-3 (KLK3), KLK3 (gene 354)
In words: LTEA_HepaRG_KLK3: Life Technologies and Expression Analysis (LTEA) Assay for kallikrein-3 (KLK3) using HepaRG (AID 2283652; active means hit-call score of the fitted dose curve at least 0.9, where 1 is the maximum; inactive means score below 0.9). Particulars: mRNA level, 48 h; actives raise or lower the signal. On the procedure:
as §1, with “plate.LTEA_HepaRG_KLK3” for “plate.LTEA_HepaRG_SLC22A6”, “Cellular remodeling.Data” for “NR mediated transport.Data”, “LTEA_HepaRG_KLK3” for “LTEA_HepaRG_SLC22A6”, “LTEA_HepaRG_KLK3,” for “LTEA_HepaRG_SLC22A6,”, “protease” for “transporter”, “Cellular remodeling.” for “organic anion transporter.”
as §2, with “NC)89.” for “NC)89. Standard TaqManTM Assays (Applied Biosystems/ThermoFisher Scientific, Foster City, CA) were used to assess the expression of 93 genes selected based on their selectivity and sensitivity to important hepatic receptors known to be modulated by environmental chemicals; importance in human hepatocyte functionality; and hepatotoxicity.”

`Nc1nc(N)c2nc(CNc3ccc(C(=O)N[C@@H](CCC(=O)O)C(=O)O)cc3)cnc2n1`: the result in assay [1], in assay [2], in assay [3], in assay [4], in assay [5] and in [6] was inactive. In addition, the compound was called inactive in [7].
For `CCNc1cccc(C)c1`, the outcome in assay [1], in [2], in assay [3], in assay [4], in [5] and in assay [8] was inactive. In addition, the result in [6] and in [7] was inactive.
For the compound `Cc1cccc([N+](=O)[O-])c1C`, the compound was classed as inactive in assay [1], in [2], in [3], in assay [5], in assay [8] and in assay [6]. Besides, the outcome in [7] was inactive.
Consider `CC1(C)NC(=O)NC1=O`, for which the result in assay [1], in assay [2], in [5] and in [8] was inactive.
As to `COc1cc(C=O)ccc1O`, the AC50 in [1] was 59.2 µM (active); in assay [2], 37.6 µM (active); in assay [3] it was 44.7 µM (active); in assay [5] it was 42.8 µM (active); in assay [6], 45.9 µM (active). For the same compound, the result in [4] and in [9] was inactive.
For the compound `CCCCOC(=O)CCCCCCCCC(=O)OCCCC`, the compound was classed as inactive in assay [1], in [2], in assay [4], in assay [5], in assay [8] and in assay [6]. The outcome in [7] was inactive.
Regarding `O=c1c(O)c(-c2ccc(O)c(O)c2)oc2cc(O)cc(O)c12`, the call in assay [1], in assay [2], in [3], in [5], in [6] and in assay [7] was inactive.
Regarding `CNCc1cc(F)ccc1Oc1ccc(Cl)c(Cl)c1`, the compound was called inactive in [1], in assay [3], in assay [5], in assay [8] and in assay [6].
Take `Cc1nc(-c2ccc3c(c2)CCN(CCC2CCC(NC(=O)/C=C/c4ccc(F)cc4)CC2)CC3)no1` (configuration not stated): the outcome in assay [1], in assay [2], in assay [3], in assay [5], in assay [6] and in assay [7] was inactive.
As for `CC(=O)C(C)=CC1C(C)=CCCC1(C)C` (configuration not stated), the result in assay [2], in assay [3], in assay [4], in assay [5], in assay [6] and in assay [7] was inactive.
As to `CCCc1cc(=O)[nH]c(=S)[nH]1`, the compound was classed as inactive in assay [2], in assay [3], in [4], in assay [5], in assay [8] and in [6].
As for `CCCCc1ccc2c(n1)[C@@H](c1ccc(OC)cc1C[C@H](C)C(=O)O)[C@H](C(=O)O)[C@H]2c1ccc2c(c1)OCO2`, the compound was classed as inactive in assay [2], in [3], in assay [4], in assay [5], in assay [8] and in assay [6]. For the same compound, the call in assay [7] was inactive.
`COc1cc(S(=O)(=O)O)c(C)cc1N=Nc1c(O)ccc2cc(S(=O)(=O)O)ccc12`: the result in [2], in assay [3], in [4] and in [6] was inactive.
`C[Si]1(C)O[Si](C)(C)O[Si](C)(C)O[Si](C)(C)O1`: the result in assay [2], in assay [3], in assay [4], in assay [5], in assay [8] and in assay [6] was inactive.
As to `COc1ccc2c(c1)c(CC(=O)O)c(C)n2C(=O)c1ccc(Cl)cc1`, the outcome in assay [2], in [3], in [4], in [5], in assay [8] and in assay [6] was inactive. For the same compound, the result in assay [7] was inactive.
Regarding `COCCOCCOC`, the compound was classed as inactive in assay [2], in assay [3], in assay [5], in assay [8], in assay [6] and in assay [7].
As for `CCCCCCCCCCC`, the outcome in assay [2], in assay [3], in [4], in assay [5], in [8] and in [6] was inactive. Also, the compound was called inactive in [7], in assay [10] and in [9].
On to `CN1CCN(Cc2cc(-c3ccc4[nH]c(=O)oc4c3)co2)[C@@H](c2ccc(F)cc2)C1`, for which the compound was called inactive in [2], in assay [3], in [5], in assay [8], in assay [6] and in assay [7].
`CN1CCCC1=O`: the result in [2], in assay [3], in [4], in [5], in [6] and in assay [7] was inactive. Moreover, the compound was called inactive in assay [10] and in assay [9].
